From PubChem
Sampled rows, rich in hits. Any-hit rate of the full collection: about 10%.
GLA inh pH 4.5 – alpha-galactosidase A (human) inhibition, pH 4.5; 230,000 tested, under 10 active; AID 1467; P06280; purified enzyme, 4-MU-alpha-Gal fluorescence, pH 4.5; activity change, negative = inhibition, % at 105 µM;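 note: 0% = full activity with enzyme and -100% = basal without enzyme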
12-hLO inh – blocks human 12-lipoxygenase activity; Potency, µM (top dose mostly 57.1 µM), for inactives: at the highest dose activity change, negative = inhibition, most hits filed as inhibitors; purified 12-hLO, xylenol orange hydroperoxide absorbance; P18054; hit rate 0.12% among 150,000; note: potency is the fitted concentration of half-maximal effect; nearly all actives have a fitted effect of over 55% in size
Target sequence (P18054 whole entry, looked up): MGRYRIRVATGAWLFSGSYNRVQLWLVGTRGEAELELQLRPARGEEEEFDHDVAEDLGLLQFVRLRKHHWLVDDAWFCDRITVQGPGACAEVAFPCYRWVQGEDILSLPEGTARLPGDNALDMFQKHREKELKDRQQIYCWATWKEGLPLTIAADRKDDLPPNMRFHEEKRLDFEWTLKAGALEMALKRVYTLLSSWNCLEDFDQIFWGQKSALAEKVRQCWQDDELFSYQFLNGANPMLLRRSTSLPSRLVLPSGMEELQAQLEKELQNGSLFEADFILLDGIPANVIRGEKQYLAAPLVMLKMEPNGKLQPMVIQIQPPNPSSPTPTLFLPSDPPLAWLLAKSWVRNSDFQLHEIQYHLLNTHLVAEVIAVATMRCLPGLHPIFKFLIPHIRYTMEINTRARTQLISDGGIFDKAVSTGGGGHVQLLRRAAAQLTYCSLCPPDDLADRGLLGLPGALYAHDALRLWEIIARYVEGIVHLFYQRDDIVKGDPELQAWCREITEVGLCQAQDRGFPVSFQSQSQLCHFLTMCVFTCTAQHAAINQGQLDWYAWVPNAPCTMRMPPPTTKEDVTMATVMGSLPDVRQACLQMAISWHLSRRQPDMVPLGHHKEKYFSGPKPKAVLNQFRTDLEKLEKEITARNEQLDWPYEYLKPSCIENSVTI
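Lipoxygenase turnover measured by absorbance at 573 and 405 nm after Fe-XO development. Human 12hLO 150 nM, arachidonate 40 uM, pH 7.0 Hepes buffer with detergent; 15 min compound preincubation, 30 min reaction.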
aGal spleen mod – inhibits or activates alpha-galactosidase in human spleen homogenate | P06280 | human spleen homogenate, 4MU-alpha-Gal fluorescence, 40 min | Potency, µM (top dose mostly 80 µM), without a hit: top-dose activity change, negative = inhibition, most hits filed as inhibitors | hit rate 0.008% among 240,000 | AID 2107;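 note: potency is the fitted concentration of half-maximal effect; 0% = enzyme with vehicle and -100% = no enzyme basal signal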
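qHTS titration in buffer at pH 5.0. Alpha-galactosidase activity in spleen homogenate was measured via 4-methylumbelliferone release from 1 mM fluorogenic substrate after 40 min at 37C and a pH 10 stop. AC50 came from Hill fits of control-normalized data.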
PNC assembly inh – inhibitors of perinucleolar compartment assembly; PC3M PTB-GFP, PNC prevalence imaging, 16 h; active compounds read low; activity change (PNC), negative = inhibition, % at 10 µM; hit rate 3.1% among 140,000; AID 2417;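 active = readout at or below -70, meaning at least 70% loss of cells showing the perinucleolar compartment, a nuclear body marking cancer cells; inconclusive = readout between -30 and a set limit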;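 note: plate controls were DMSO wells for no effect and camptothecin positive control wells for full effect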
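Read-out is percentage of cells bearing a perinucleolar compartment, from automated 20x imaging of fixed, Hoechst-stained PC3M PTB-GFP cells. Cells were seeded 4 h, then exposed 16 h to compound (23 nl of library stock) in duplicate plates.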
ALDH1A1 inh – ALDH1A1 (human) enzyme inhibition; Potency, µM (doses to about 75.3 µM), for the others: at the top dose activity, negative = inhibition, hits mostly inhibitors; Purified ALDH1A1, NADH fluorescence, propionaldehyde substrate; AID 1030; hit rate 7.3% among 220,000; active = well fitted inhibition curve with a large enough effect, not every such curve was filed as active; inconclusive = small, poorly fitted or top-dose-only effect, or another doubt; inactive = no such curve, though single readings can be large or run the other way;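 note: potency is the fitted concentration of half-maximal effect; plate controls were no enzyme wells and a reference inhibitor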
HPGD block – HPGD (human) dehydrogenase inhibition; P15428; Potency, µM, without a hit: at the highest dose activity change, negative = inhibition, most hits filed as inhibitors; purified HPGD, NADH fluorescence kinetic, PGE2 substrate; hit rate 4.3% among 150,000; active = well fitted inhibition curve with a large enough effect, not every such curve was filed as active; inconclusive = small, poorly fitted or top-dose-only effect, or another doubt; inactive = no such curve, though single readings can be large or run the other way; note: potency is the fitted concentration of half-maximal effect
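20 nM HPGD preincubated 15 min at room temperature with compound in 50 mM Tris-HCl pH 8, 0.01% Tween 20. Started with 1 mM NAD+ and 30 uM prostaglandin E2; NADH fluorescence (360/450 nm) read 5 times over 30-s intervals, last minus first.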
An asterisk follows results filed as active; ? = inconclusive; / = no result shown; [ ] = remark or other dose. Unless noted, calls come from the whole dose curve; as a rule, active = well fitted curve in the direction sought with a large enough effect; inconclusive = small, poorly fitted or top-dose-only effect, or another doubt; inactive = no such curve, though single readings can be large; an effect the other way counts as inactive or inconclusive. Unless noted, % is set by controls: 0 for no effect and ±100 for the full control effect.

SMILES | GLA inh pH 4.5 | 12-hLO inh | aGal spleen mod | PNC assembly inh | ALDH1A1 inh | HPGD block
O=C(Nc1cc(S(=O)(=O)N2CCOCC2)ccc1N1CCCC1)c1cccnc1Cl | 1 | / | -4% | / | / | /
CCOC(=O)N1CCC(N2Cc3cccc(C(=O)Nc4ccc(F)cc4)c3C2=O)CC1 | -8 | -8% | 2% | 41 | 6% | -14%
COc1ccc(-c2[nH]ncc2CN2CCN(C3CCCCC3)C(=O)C2)cc1F | 10 | / | 8% | / | 1.4µM* | /
S=c1[nH]nc(C2CC2c2ccc(Cl)cc2)n1-c1ccc(Cl)cc1 (stereo not drawn) | -16 | -29% | -1% | -16 | 0% | 5µM*
CCCNC(=O)NC(=O)CSc1nc2cc(C(=O)OC)ccc2c(=O)n1-c1ccccc1 | 3 | -4% | 8% | ? | -8% | -27%
CCCc1nn(C)c2c1C(c1cccnc1)C(C#N)=C(N)O2 (stereo not drawn) | 0 | 3% | -5% | -1 | 11% | -7%
COc1cc(-c2n[nH]c(=S)n2-c2cc(C(F)(F)F)ccc2Cl)cc(OC)c1OC | -10 | 0% | -10% | -6 | 6% | -19%
O=C(CCCOc1ccc(Cl)cc1Cl)NCC1CCCO1 (stereo not drawn) | -2 | 0% | 8% | -9 | ? | 11µM*
COc1cc(/C=N/n2c(-c3ccccc3)n[nH]c2=S)ccc1O | -13 | / | 14% | / | 25µM* | /
O=C(OCC#CCSc1nc2ccccc2o1)c1cc2ccccc2o1 | -1 | 6% | -16% | 74 | 2% | -7%
CC1C[C@@]2(NC(=O)NC2=O)C(C)CN1C (stereo partly drawn) | 0 | 0% | 0% | -100* | 9% | -15%
Cc1ccccc1NS(=O)(=O)c1ccc2[nH]c(=O)[nH]c2c1 | 9 | / | -6% | / | -5% | /
Cc1[nH]c2ccccc2c1C(=O)COC(=O)c1c(-c2c(F)cccc2Cl)noc1C | -10 | 0% | -2% | ? | 6% | -8%
Cn1cc(/C=N/n2cnc3scc(-c4ccccc4)c3c2=O)c2ccccc21 | -11 | -3% | 4% | -113* | ? | -30%
CCn1cc(C(=O)NCc2ccccc2Cl)cn1 | 8 | 3% | 2% | ? | 7% | 32µM*
CCOC(=O)C1CCN(c2c(NCc3ccc(C(=O)Nc4ccc(C)cc4)cc3)c(=O)c2=O)CC1 | -6 | / | -6% | / | / | /
COCCn1c(=O)c(-c2ccc(Cl)cc2)nc2cnc(OCc3ccccc3)nc21 | / | / | 22% | / | ? | /
Cc1[nH][nH]c(=O)c1C(c1c(C)[nH][nH]c1=O)c1cn(Cc2ccc(Cl)c(Cl)c2)c2ccccc12 | 3 | -7% | -10% | -2 | 3.5µM* | -4%
O=C(Nc1ccccc1Cl)c1ccccc1 | 3 | / | -7% | / | 4% | /
CCCCCCn1c(CN2CCN(C)CC2)nc2c1c(=O)n(C)c(=O)n2C | 2 | 19% | 7% | -122* | 4% | -14%
Cc1cccc(CNc2cc(-c3c(C)noc3C)ncn2)c1 | / | / | 16% | / | 6% | /
CN1C(=O)/C(=N\OC(=O)c2cccc3ccccc23)c2ccccc21 | -27 | -2% | 2% | 38 | 14µM* | ?
O=c1[nH][nH]c2c(N=Cc3ccccc3O)ccc(F)c12 | -6 | / | 7% | / | 8.9µM* | /
O=C(Oc1ccc(C(=S)N2CCOCC2)cc1Br)c1cc(Cl)ccc1Cl | 5 | -13% | -5% | -12 | 3% | -9%
O=C(COC(=O)CCCOc1ccc(Cl)cc1Cl)NCc1ccccc1 | -8 | -6% | 8% | -3 | 3% | ?
SMILES | GLA inh pH 4.5 | 12-hLO inh | aGal spleen mod | PNC assembly inh | ALDH1A1 inh | HPGD block
O=c1cc(COc2ccc(Cl)c(Cl)c2)nc2sccn12 | -10 | / | 7% | / | -7% | /
COc1ccccc1N1CCN(C(=O)c2c(-c3ccccc3Cl)noc2C)CC1 | -4 | 1% | 7% | -20 | -5% | -1%
CC(Cl)C(=O)Nc1ncc(C(F)(F)F)cc1Cl (stereo not drawn) | 5 | 2% | 5% | 1 | 7.1µM* | -20%
Nc1nc(-c2ccc3c(c2)OCCO3)cs1 | -1 | -7% | 1% | 8 | ? | -13%
Cc1ccccc1-c1ccc2ncnc(-n3ccnc3)c2c1 | / | / | -3% | / | ? | /
CCc1ccc2[nH]c(=O)c(C(c3nnnn3CCOC)N3CCN(c4ccccc4)CC3)cc2c1 (stereo not drawn) | 4 | -18% | 2% | -16 | 11µM* | -5%
c1ccc(-c2cnc(-c3cccnc3)o2)cc1 | -4 | -2% | 1% | -84* | ? | ?
Cn1c(N)c(C(=O)CSc2nnnn2-c2ccccc2)c(=O)n(C)c1=O | 9 | / | -2% | / | / | /
CC(C)=NNc1nc(-c2ccccc2)c(C)s1 | -7 | / | 7% | / | ? | /
CCCCOc1ccc2c(c1)C(=O)c1cc(O)ccc1-2 | -20 | / | -1% | / | 40µM* | /
CC(C)OC(=O)[C@H]1O[C@H](CCCCOCc2ccccc2)[C@@H](C)[C@H]2O[C@H]21 | -5 | / | 6% | / | 1% | -5%
Cc1ccc(-c2csc(NC(=O)c3cccc(N4C(=O)CCC4=O)c3)n2)o1 | 6 | -11% | -6% | 36 | 3.5µM* | ?
N#C/C(=C\c1ccccc1[N+](=O)[O-])C(=O)NC1CCCCC1 | 2 | / | 6% | / | 7.1µM* | /
Cc1cc(C(=O)NCCc2ccc(S(=O)(=O)NC(=O)NN3CCCCCC3)cc2)no1 | 0 | -3%[0.00818 µM] | 3% | / | 7% | -2%
CCCCCCn1cnc2c(c1=O)c1nc3ccccc3nc1n2/N=C/c1ccco1 | 2 | -9% | ? | ? | 25µM* | -23%
O=C1N=C(c2ccccc2)C(c2ccccc2)N1 (stereo not drawn) | 0 | -5% | 3% | -24 | ? | ?
CN(C1CCCCC1)S(=O)(=O)c1ccc(C(=O)N2CCN(c3nc4ccccc4s3)CC2)cc1 | -18 | 0% | -29% | ? | 4% | -15%
Cc1ccccc1CN1C(=O)CS/C1=N/N=C/c1ccco1 | -2 | / | 1% | / | / | /
Cc1nn(C)c(C(=O)NNC(=S)NCc2ccco2)c1Cl | 2 | 2% | 2% | 232 | 1% | 35µM*
COc1cc(C=C2C(=O)c3ccccc3C2=O)cc(OC)c1 | 7 | / | 9% | / | / | /
